# Measurements: PubChem BioAssay (NCATS)
# Results filed as inconclusive are left out. Values without a mark were called inactive. The call rests on the fitted dose curve; in most records, active means well fitted inhibition curve with a large enough effect; inconclusive means small, poorly fitted or top-dose-only effect; inactive means flat fitted curve, though single readings scatter. *1 amine or outer side, *2 acyl side, *3 side chain or, on linkers, in order; H or OH if unused. Where a SMILES comes first, the peptide text is derived from it. Bridges are numbered along the chain shown (N, C = ends). [ ]: non-standard residue; d: D form. PhLac = O=C(O)[CH](O)Cc1ccccc1; NMeV = CN[CH](C(=O)O)C(C)C; X6 = O=C(CCC[*:2])[*:1]
# Biological target: Calcium and integrin-binding protein 1 (Homo sapiens) (UniProt Q99828)
# Test: Primary qHTS for Identification of Calcium Integrin Binding Protein 1 (CIB1) Competitor (AID 1508620);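 further: GST tagged CIB1 binding a fluorescein labelled alphaIIb integrin peptide tracer; top concentration of the series differs between compounds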
# Details: CIB1-GST / FITC-alphaIIb peptide fluorescence polarization; series mostly up to 57.7 µM; activity change, negative = inhibition: at the top concentration
# Summary of the method: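 CIB1-GST (1 uM final) and compound incubated 15 min at room temperature before adding FITC-alphaIIb peptide tracer (100 nM final). Competition for binding read by fluorescence polarization (ex 480, em 540) after another 15 min at room temperature.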
# On the % scale 0 is the no-effect control and ±100 the full control effect.
# Chain of Calcium and integrin-binding protein 1 (Homo sapiens) (Q99828 whole entry, looked up): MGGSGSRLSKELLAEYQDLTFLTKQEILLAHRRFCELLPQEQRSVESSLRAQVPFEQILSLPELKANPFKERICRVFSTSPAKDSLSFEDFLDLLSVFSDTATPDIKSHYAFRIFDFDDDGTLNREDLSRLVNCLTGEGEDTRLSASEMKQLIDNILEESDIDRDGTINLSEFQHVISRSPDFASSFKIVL
row,Compound,"activity change, negative = inhibition"
1,COC(=O)C1C(c2ccc(O)cc2)C(C(=O)OC)C1c1ccc(O)cc1 (stereo not given),1.64%
2,C=C(C(=O)O)[C@@H]1CC=C2CCC[C@H](C)[C@@]2(C)C1,1.92% [at 114 µM]
3,C/C=C(\C)C(=O)O[C@H]1[C@@H](O[C@]2(COC(=O)CC(C)C)O[C@H](COC(=O)C(C)C)[C@@H](OC(C)=O)[C@@H]2O)O[C@H](COC(C)=O)[C@@H](O)[C@@H]1O,3.01% [at 30.2 µM]
4,CC/C=C/CC1=C(CCCCCCCC(=O)O)CCC1=O,-14.9% [at 114 µM]
5,C[C@@H]1C(=O)O[C@H]2CC34[C@H]5C[C@@H](C(C)(C)C)C36[C@@H](OC(=O)[C@@H]6O)OC4(C(=O)O5)[C@]21O (stereo not given in full),1.41% [at 114 µM]
6,Oc1ccc([C@H]2COc3cc(O)ccc3C2)cc1,-0.443% [at 114 µM]
7,COC(=O)C1=COC(OC2OC(CO)C(O)C(O)C2O)C2C1CC(OC(=O)C(O)CC(=O)O)C2C (stereo not given),1.03%
8,CC(=O)O[C@@H]1C[C@@]23C[C@@]24CC[C@H](OC2OC[C@@H](O)[C@H](O)[C@H]2O)C(C)(C)[C@@H]4CC[C@H]3[C@]2(C)CC3OC4(C[C@@H](C)C3[C@@]12C)OCC1(C)OC14 (stereo not given in full),-2.72% [at 30.2 µM]
9,CC(CCC1(O)OC2CC3C4CCC5CC(O[C@@H]6O[C@H](CO)[C@@H](O)[C@H](O)[C@H]6O[C@@H]6OC[C@@H](O)[C@H](O)[C@H]6O)C(O)CC5(C)C4CCC3(C)C2C1C)CO[C@@H]1O[C@H](CO)[C@@H](O)[C@H](O)[C@H]1O (stereo not given in full),-0.357% [at 30.2 µM]
10,C[C@@H]1C[C@H](O[C@@H]2O[C@H](CO[C@@H]3OC[C@](O)(CO)[C@H]3O)[C@@H](O)[C@H](O)[C@H]2O)CC(C)(C)[C@H]1/C=C/[C@@H](C)O,-0.584%
11,COC1CCCC/C(C)=C/C2C=C(C)C(C)C3C(CC(C)C)NC(=O)C23C(=O)C1 (stereo not given),-2.13%
12,C=C(C)C(=O)O[C@H]1C[C@@](C)(OC(C)=O)[C@@]2(O)CC[C@@](C)(O)[C@H](OC(C)=O)[C@@]23OC(=O)C(COC)=C13,-7.51%
13,C[C@@H]1C/C=C/C=C\C=C\C=C\[C@H](O[C@@H]2O[C@H](C)[C@@H](O)[C@H](N)[C@@H]2O)C[C@@H]2O[C@](O)(C[C@@H](O)C[C@H]3O[C@@H]3/C=C/C(=O)O1)C[C@H](O)[C@H]2C(=O)O,1.59% [at 30.2 µM]
14,COC(=O)C12C(=O)C(C)=C(O)C1(C)C(C)=CC1C34CCC(OC3=O)C(C)(C)C4CCC12C (stereo not given),4.73%
15,C=C(C)[C@@H](C)[C@H]1O[C@]23C[C@]4(CO2)C(CCC2[C@@]5(C)CC[C@H](O[C@@H]6OC[C@H](O)[C@H](O[C@@H]7O[C@H](CO)[C@@H](O)[C@H](O)[C@H]7O)[C@H]6O[C@@H]6O[C@@H](CO)[C@H](O)[C@H]6O)C(C)(C)C5CC[C@]24C)C3[C@@](C)(O)[C@@H]1OC(C)=O (stereo not given in full),1.33% [at 30.2 µM]
16,CC1NC(=O)C(Cc2c[nH]c3ccccc23)NC1=O (stereo not given),-4.49% [at 114 µM]
17,C=CC1(C)CC(O)C2(CCC3C(C)(C(=O)O)CCCC3(C)C2=O)C1 (stereo not given),-1.71%
18,CN1C(=O)c2ccccc2NC(=O)[C@]12O[C@@H]2c1cccc(O)c1,-7.54% [at 114 µM]
19,CC(=O)OCCC(C)CCC1C(C)(O)CCC2C(C)(C)CCCC21C (stereo not given),2.18%
20,CC[C@H](C)[C@@H]1NC(=O)[C@H](Cc2ccc(OC)cc2)NC(=O)CCCSC[C@@H](C(=O)N2CCC[C@H]2C(=O)N[C@@H](CC(C)C)C(=O)NCC(N)=O)NC(=O)[C@H](CC(N)=O)NC(=O)[C@H](CCC(N)=O)NC1=O (Y(Me)IQNCPLG-NH2; linker N-5 via X6),1.44%

row,Compound,"activity change, negative = inhibition"
1,COc1ccc2c(c1)O[C@H](O[C@@H]1O[C@H](CO)[C@@H](O)[C@H](O)[C@H]1O)C(=O)N2,1.98%
2,CC12CCC3c4ccc(O)cc4CCC3C1CCC2OC1OC(C(=O)O)C(O)C(O)C1O (stereo not given),-0.0165% [at 114 µM]
3,CC(=O)O[C@@H]1[C@H](O[C@@H]2OC[C@](O)(CO)[C@H]2O)[C@@H](O[C@@H]2O[C@@H](C)[C@H](O)[C@@H](O)[C@H]2O)[C@H](OC(=O)[C@]23CCC(C)(C)C[C@H]2C2=CCC4[C@@]5(C)C[C@H](O)[C@H](O[C@@H]6O[C@H](C(=O)O)[C@@H](O)[C@H](O)[C@H]6O)[C@@](C)(C(=O)O)C5CC[C@@]4(C)[C@]2(C)CC3)O[C@@H]1C (stereo not given in full),-1.72% [at 30.2 µM]
4,C[C@@H]1O[C@@H](O[C@H]2[C@H](O)[C@@H](C(=O)O)O[C@@H](O[C@H]3CC[C@@]4(C)C(CC[C@]5(C)C4CC=C4C6CC(C)(C)CC[C@]6(C(=O)O)CC[C@]45C)C3(C)C)[C@@H]2O[C@@H]2O[C@H](CO)[C@@H](O)[C@H](O)[C@H]2O)[C@H](O)[C@H](O)[C@H]1O (stereo not given in full),2.54% [at 30.2 µM]
5,COC1C=C([C@@H]2CC=C3[C@@]4(C)C(CC[C@]32C)[C@@]2(C)C=CC(=O)C(C)(C)C2C[C@H]4OC(C)=O)C(=O)O1 (stereo not given in full),-5.01%
6,CC(=O)NC(CCC(=O)O)C(=O)NCCc1ccc(O)cc1 (stereo not given),-3.27% [at 114 µM]
7,C=C1C[C@@]23CC[C@@H]4[C@](C)(C(=O)O)CCC[C@@]4(C)C2=CC[C@H]1C3,-4.02% [at 114 µM]
8,C=C(C)C(C)C1OC23CC4(CO2)C(CCC2C5(C)CCC(OC6OCC(O)C(OC7OC(CO)C(O)C(OC8OCC(O)C(O)C8O)C7O)C6OC6OC(CO)C(O)C6O)C(C)(C)C5CCC24C)C3C(C)(O)C1OC(C)=O (stereo not given),14.5% [at 30.2 µM]
9,CC(C)C(C(=O)N1CCCC1C(=O)O)N(C)C(=O)C(O)Cc1ccccc1 (stereo not given) (H-[PhLac]-[NMeV]-Pro-OH; configuration not given here),3.88%
10,C[C@@H]1O[C@@H](O[C@H]2[C@H](O[C@H]3[C@H](O[C@H]4CC[C@@]5(CO)C(CC[C@]6(C)C5CC=C5C7CC(C)(C)C[C@@H](O)[C@]7(C)CC[C@]56C)C4(C)C)O[C@H](C(=O)O)[C@@H](O)[C@@H]3O)OC[C@@H](O)[C@@H]2O)[C@H](O)[C@H](O)[C@H]1O (stereo not given in full),-1.21% [at 30.2 µM]
11,COC(=O)CC[C@@H](C)[C@H]1CC[C@H]2[C@@H]3CC(=O)[C@H]4C[C@H](OC(C)=O)CC[C@]4(C)[C@H]3CC[C@]12C,3.34% [at 114 µM]
12,CC(C)(O)c1ccc2c(c1)C(O)CC1C(C)(C(=O)O)CCCC21C (stereo not given),3.29%
13,CN1C(=O)c2ccccc2-n2c(nc3ccccc3c2=O)/C1=C/c1ccccc1,-0.856%
14,CC[C@H](/C=C/[C@@H](C)[C@H]1CC[C@H]2[C@@H]3CC=C4C[C@@H](O)CC[C@]4(C)[C@H]3CC[C@]12C)C(C)C,1.65% [at 12.4 µM]
15,CC1(C)CC2C(O)C3=C(CC(C)(O)C2C1)C(=O)OC3O (stereo not given),-2.85% [at 114 µM]
16,CC1=C(C)C(=O)OC(C(C)C2C(O)CC3C4C5OC5C5(O)CC(OC6OC(CO)C(O)C(O)C6O)CC(O)C5(C)C4CCC32C)C1 (stereo not given),-2.32% [at 30.2 µM]
17,COc1cc(C2Oc3c(OC)cc(CCCO[C@@H]4O[C@H](CO)[C@@H](O)[C@H](O)[C@H]4O)cc3C2CO)ccc1O (stereo not given in full),-7.26%
18,C/C=C/C1=CC2=C(CO1)C(=O)[C@](C)(O)[C@H](OC(=O)c1c(O)cc(OC)c(O)c1C)C2,-9.96%
19,C[C@]1(OC(=O)/C=C/c2ccccc2)C[C@H](O)[C@]2(O)C=CO[C@@H](O[C@@H]3O[C@H](CO)[C@@H](O)[C@H](O)[C@H]3O)C12 (stereo not given in full),-2.14%
20,CC(C)=CCC[C@](C)(O[C@@H]1O[C@H](CO[C@@H]2OC[C@@H](O)[C@H](O)[C@H]2O)[C@@H](O)[C@H](O)[C@H]1O)[C@H]1CC[C@]2(C)[C@@H]1[C@H](O)C[C@@H]1[C@@]3(C)CC[C@H](O[C@@H]4O[C@H](CO)[C@@H](O)[C@H](O)[C@H]4O[C@@H]4O[C@H](CO)[C@@H](O)[C@H](O)[C@H]4O)C(C)(C)[C@@H]3CC[C@]12C,-1.61%
